The panel holds about 83,000 compounds, 20% with a hit somewhere; the sample as a whole holds those more often.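 96-well plates, one dose, 48 hours. Percent growth reported; active if below 10.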 Active and inactive are the calls of the source.
Legend:
Assay in all cases: NCI-60 one-dose screen, 48 h (100 = growth as untreated, 0 = no growth, -100 = all killed)
Conditions in all cases: 10 µM unless noted
[1] = tested on: SK-MEL-2 melanoma
[2] = tested on: EKVX NSCLC
[3] = tested on: SN12C renal
[4] = tested on: UO-31 renal
[5] = tested on: ACHN renal
[6] = tested on: CAKI-1 renal
[7] = tested on: A498 renal
[8] = tested on: CCRF-CEM leukemia
[9] = tested on: MOLT-4 leukemia
[10] = tested on: TK-10 renal

Measured: growth

CN(C)S(=O)(=O)c1ccc(-c2nc(C(Cl)Cl)nc3cc(-c4ccc(F)cc4)nn23)cc1
inactive: [2] 22.7% | [3] 24.3% | [4] 44.3% | [7] 49.7% | [8] 21.7%
active: [1] 9.25% | [5] 5.28% | [6] 3.68% | [9] 3.19%

O=C(CSc1nc2ccccc2c(=O)n1-c1ccc(Cl)c(Cl)c1)Nc1ccc(S(=O)(=O)Nc2ccc(Cl)nn2)cc1
inactive: [1] 103% | [2] 94.5% | [3] 96.4% | [4] 79.8% | [5] 95.3% | [6] 82.1% | [7] 103% | [8] 97% | [9] 97.2%

CC[C@]12CC(C(=O)OC)=C3Nc4ccccc4[C@@]34CCN(C14)[C@@H]1c3cc4c(cc3O[C@@H]1[C@H]2O)NC1=C(C(=O)OC)C[C@@]2(CC)C3N(CC[C@@]143)C[C@H]1O[C@H]12 (stereo not given in full)
inactive: [1] 40.8% | [2] 26.1% | [3] 31.1% | [5] 11.1% | [8] 12.6% | [9] 14%
active: [4] 7.33% | [6] 8.4% | [7] -46.1%

C#CCOc1cccc(/C(N)=N/C(N)=N/c2nc3ccccc3s2)c1
inactive: [1] 103% | [2] 73.8% | [3] 66% | [4] 91.8% | [5] 81.4% | [6] 73.5% | [7] 122% | [8] 76.5%

CC1=C(C)C(=O)C(Nc2cccc(C(=O)OC(C)(C)C)c2)=CC1=O
inactive: [1] 82.4% | [2] 81.2% | [3] 61.3% | [4] 66.4% | [5] 86.4% | [6] 71.5% | [7] 66.9% | [8] 78.8% | [9] 65%

Clc1cccc(/C=N/Nc2nc(N/N=C/c3cccc(Cl)c3)nc(N3CCCCC3)n2)c1
inactive: [1] 86.1% | [2] 78.4% | [3] 92.4% | [4] 76.7% | [5] 101% | [6] 92.4% | [7] 92.2% | [8] 75% | [9] 68.7%

Cc1ccc(S(=O)(=O)c2nc(-c3ccc(F)cc3)oc2S(C)(=O)=O)cc1
inactive: [1] 86.3% | [2] 91.8% | [3] 67.4% | [4] 54.1% | [6] 41.8% | [7] 102%
active: [5] -91.8% | [9] 2.92%

O=C(CCCCCCNC(=O)C(O)(O)C(F)(F)F)Nc1ncc(-c2ccc(Br)cc2)s1
inactive: [2] 21.5% | [8] 18.4%
active: [1] -27.3% | [3] 0.547% | [4] -26.1% | [5] -32.1% | [6] -32.8% | [7] -41.2% | [9] 4.21%

Cc1ccc2c(n1)C(=O)C(Cl)=C(Nc1ccc(C#N)cc1)C2=O
inactive: [1] 104% | [2] 93% | [3] 98% | [4] 16.2% | [6] 76.5% | [7] 61.6%
active: [5] -58.5% | [8] 3.83% | [9] 7.64%

N#Cc1c(-c2cccs2)c(C#N)c(=O)n(Cc2nc3ccccc3[nH]2)c1N
inactive: [1] 92.6% | [2] 90.9% | [3] 91.8% | [4] 60% | [5] 96.8% | [6] 80.7% | [7] 118% | [9] 102%

COc1ccccc1N1CCN(C2=C(Cl)C(=O)c3ncccc3C2=O)CC1
inactive: [1] 95.5% | [2] 98.2% | [3] 88.3% | [4] 44.5% | [5] 45.7% | [6] 63.6% | [7] 115% | [8] 11.5% | [9] 38.3%

O=C1Nc2ccc(F)cc2/C1=C\C(=O)c1ccc(NS(=O)(=O)c2ccccc2)cc1
inactive: [1] 115% | [2] 82.8% | [3] 87.2% | [4] 70% | [10] 130% | [5] 74.6% | [6] 72.9% | [7] 115% | [9] 40.7%

c1ccc(-c2cn3c(-c4c[nH]c5ccccc45)csc3n2)cc1
inactive: [1] 77.4% | [2] 72% | [3] 53.6% | [4] 73% | [5] 91.8% | [6] 77.9% | [7] 79.3% | [9] 66.9%

CN1CCN(Cc2ccc(NC(=O)c3cncc(C#Cc4cnc5ccc(NCCO)nn45)c3)cc2C(F)(F)F)CC1
inactive: [4] 58.4%
active: [1] -89% | [2] -0.668% | [3] 1.09% | [5] 8.5% | [6] -3.82% | [7] -94.3% | [8] 9.38%

Nc1ccc(Nc2ncnc3sc4c(c23)CCN(Cc2ccccc2)C4)cc1
inactive: [1] 109% | [2] 102% | [3] 96.8% | [4] 83.8% | [5] 91.7% | [6] 90.8% | [7] 95.3% | [8] 95.1% | [9] 87.8%
